Tests used:
Experiment in all cases: log2 ratio of Biotin-Ahx-Ub-VS probe labelling (fragment/DMSO); higher = less target engagement (more negative = stronger competition), active = hit call of the paper (q ≤ 0.05, log2 ratio ≤ -1)
Settings in all cases: compound concentration: 200 uM; treatment time: 3 h
OTUD6B = molecular target: T1, OTUD6B (UniProt Q8N6M0)
T1 sequence (whole entry): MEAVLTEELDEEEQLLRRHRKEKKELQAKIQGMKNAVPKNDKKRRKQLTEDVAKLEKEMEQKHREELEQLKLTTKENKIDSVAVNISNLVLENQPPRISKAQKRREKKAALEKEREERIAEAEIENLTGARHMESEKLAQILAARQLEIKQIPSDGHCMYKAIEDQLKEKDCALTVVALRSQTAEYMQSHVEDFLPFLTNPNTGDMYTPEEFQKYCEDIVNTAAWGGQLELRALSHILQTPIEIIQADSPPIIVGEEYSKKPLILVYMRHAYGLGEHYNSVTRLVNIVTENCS
Outline: (§1)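 Each value is an average log2 ratio of fragment to vehicle, tested by unpaired t-test. The underlying Spectronaut label-free quantities were global-median-normalised, and only proteins with ≥2 unique peptides were included. Triplicate HEK293T lysate samples (495 µg) were exposed to fragment at 200 µM or vehicle for 3 h, then to Biotin-Ahx-Ub-VS at 0.5 µM final for 1 h, before NeutrAvidin enrichment of labelled DUBs, LysC and trypsin digestion, and diaPASEF LC-MS/MS.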

OTUD7B = molecular target: T2, OTUD7B (UniProt Q6GQQ9)
T2 sequence (whole entry): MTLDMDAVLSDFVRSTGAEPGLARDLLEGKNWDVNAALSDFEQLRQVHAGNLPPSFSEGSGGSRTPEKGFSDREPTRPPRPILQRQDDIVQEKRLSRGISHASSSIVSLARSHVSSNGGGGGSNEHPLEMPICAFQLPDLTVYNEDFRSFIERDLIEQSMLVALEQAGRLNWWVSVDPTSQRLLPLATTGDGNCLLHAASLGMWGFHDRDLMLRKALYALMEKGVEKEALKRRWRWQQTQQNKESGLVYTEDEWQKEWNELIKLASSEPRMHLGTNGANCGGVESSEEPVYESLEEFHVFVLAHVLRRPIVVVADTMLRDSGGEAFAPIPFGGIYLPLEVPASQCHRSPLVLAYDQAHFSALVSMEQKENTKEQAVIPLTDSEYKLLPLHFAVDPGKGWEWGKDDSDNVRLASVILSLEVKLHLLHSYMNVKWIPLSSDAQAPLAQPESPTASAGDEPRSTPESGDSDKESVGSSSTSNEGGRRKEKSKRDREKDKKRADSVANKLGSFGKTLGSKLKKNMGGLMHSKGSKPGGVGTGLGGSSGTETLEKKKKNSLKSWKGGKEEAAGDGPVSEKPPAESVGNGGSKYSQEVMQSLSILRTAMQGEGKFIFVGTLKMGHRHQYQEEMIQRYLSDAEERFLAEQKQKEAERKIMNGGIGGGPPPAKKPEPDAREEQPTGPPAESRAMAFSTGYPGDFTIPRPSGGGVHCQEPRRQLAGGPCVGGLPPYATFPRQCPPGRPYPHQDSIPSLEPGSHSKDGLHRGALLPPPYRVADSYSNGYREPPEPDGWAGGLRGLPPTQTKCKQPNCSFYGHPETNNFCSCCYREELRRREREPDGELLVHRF
Outline: as §1

PRPF8 = PRPF8 (UniProt Q6P2Q9)
Outline: as §1

PSMD7 = molecular target: T3, PSMD7 (UniProt P51665)
T3 sequence (whole entry): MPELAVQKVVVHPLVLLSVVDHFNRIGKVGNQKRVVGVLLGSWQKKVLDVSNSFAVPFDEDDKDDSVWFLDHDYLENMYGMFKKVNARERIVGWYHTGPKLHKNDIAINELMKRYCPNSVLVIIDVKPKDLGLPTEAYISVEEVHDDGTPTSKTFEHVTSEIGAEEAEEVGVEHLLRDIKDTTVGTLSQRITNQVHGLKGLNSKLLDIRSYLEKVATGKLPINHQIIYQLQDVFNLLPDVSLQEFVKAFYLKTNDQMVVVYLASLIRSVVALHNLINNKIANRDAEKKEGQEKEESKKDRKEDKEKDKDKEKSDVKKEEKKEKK
Outline: as §1

UCHL1 = UCHL1 (UniProt P09936)
Outline: as §1

UCHL3 = molecular target: T4, UCHL3 (UniProt P15374)
T4 sequence (whole entry): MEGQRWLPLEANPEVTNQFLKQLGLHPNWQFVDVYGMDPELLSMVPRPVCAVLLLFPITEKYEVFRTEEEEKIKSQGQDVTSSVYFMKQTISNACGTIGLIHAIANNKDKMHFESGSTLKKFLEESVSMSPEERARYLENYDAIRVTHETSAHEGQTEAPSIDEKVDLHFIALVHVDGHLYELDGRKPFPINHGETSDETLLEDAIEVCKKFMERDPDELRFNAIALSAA
Outline: as §1

UCHL5 = molecular target: T5, UCHL5 (UniProt Q9Y5K5)
T5 sequence (whole entry): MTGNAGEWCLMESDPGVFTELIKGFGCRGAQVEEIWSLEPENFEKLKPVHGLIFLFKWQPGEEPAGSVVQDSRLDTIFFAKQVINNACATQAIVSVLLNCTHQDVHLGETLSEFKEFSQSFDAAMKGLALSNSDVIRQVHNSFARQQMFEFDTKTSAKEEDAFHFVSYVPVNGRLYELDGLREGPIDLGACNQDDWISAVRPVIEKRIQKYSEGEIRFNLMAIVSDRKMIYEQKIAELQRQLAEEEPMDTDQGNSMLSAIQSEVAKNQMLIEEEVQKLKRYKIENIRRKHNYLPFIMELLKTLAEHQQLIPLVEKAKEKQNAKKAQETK
Outline: as §1

USP10 = USP10 (UniProt Q14694)
Outline: as §1

USP15 = molecular target: T6, USP15 (UniProt Q9Y4E8)
T6 sequence (whole entry): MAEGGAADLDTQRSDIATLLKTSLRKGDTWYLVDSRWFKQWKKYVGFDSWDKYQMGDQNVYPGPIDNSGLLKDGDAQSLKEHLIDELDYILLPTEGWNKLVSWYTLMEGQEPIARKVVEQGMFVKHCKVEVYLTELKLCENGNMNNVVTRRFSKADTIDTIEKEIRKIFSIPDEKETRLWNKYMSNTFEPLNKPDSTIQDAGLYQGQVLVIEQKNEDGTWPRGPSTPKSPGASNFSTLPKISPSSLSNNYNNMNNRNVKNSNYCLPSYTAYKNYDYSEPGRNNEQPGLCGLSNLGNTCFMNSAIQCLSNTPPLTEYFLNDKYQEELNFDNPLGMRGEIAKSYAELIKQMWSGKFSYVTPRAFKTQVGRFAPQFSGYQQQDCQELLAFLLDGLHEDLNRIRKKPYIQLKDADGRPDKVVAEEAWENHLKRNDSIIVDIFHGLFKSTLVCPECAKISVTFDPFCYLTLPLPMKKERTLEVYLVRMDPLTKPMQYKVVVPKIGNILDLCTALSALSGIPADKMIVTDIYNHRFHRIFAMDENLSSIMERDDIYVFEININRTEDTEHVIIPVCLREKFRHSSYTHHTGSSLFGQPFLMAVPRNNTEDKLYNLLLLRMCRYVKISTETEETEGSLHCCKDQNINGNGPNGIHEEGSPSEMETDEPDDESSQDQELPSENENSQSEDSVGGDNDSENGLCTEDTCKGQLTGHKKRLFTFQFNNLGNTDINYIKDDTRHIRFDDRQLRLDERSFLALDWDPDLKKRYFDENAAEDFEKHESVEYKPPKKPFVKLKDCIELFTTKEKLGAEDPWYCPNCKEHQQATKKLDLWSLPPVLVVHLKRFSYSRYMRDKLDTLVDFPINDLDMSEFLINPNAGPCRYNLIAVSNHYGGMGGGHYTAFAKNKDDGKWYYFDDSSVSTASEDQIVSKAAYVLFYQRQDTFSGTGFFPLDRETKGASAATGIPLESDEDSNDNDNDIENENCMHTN
Outline: as §1

USP16 = USP16 (UniProt Q9Y5T5)
Outline: as §1

Measured: log2 ratio of Biotin-Ahx-Ub-VS probe labelling

Chain of USP10 (Q14694 whole entry): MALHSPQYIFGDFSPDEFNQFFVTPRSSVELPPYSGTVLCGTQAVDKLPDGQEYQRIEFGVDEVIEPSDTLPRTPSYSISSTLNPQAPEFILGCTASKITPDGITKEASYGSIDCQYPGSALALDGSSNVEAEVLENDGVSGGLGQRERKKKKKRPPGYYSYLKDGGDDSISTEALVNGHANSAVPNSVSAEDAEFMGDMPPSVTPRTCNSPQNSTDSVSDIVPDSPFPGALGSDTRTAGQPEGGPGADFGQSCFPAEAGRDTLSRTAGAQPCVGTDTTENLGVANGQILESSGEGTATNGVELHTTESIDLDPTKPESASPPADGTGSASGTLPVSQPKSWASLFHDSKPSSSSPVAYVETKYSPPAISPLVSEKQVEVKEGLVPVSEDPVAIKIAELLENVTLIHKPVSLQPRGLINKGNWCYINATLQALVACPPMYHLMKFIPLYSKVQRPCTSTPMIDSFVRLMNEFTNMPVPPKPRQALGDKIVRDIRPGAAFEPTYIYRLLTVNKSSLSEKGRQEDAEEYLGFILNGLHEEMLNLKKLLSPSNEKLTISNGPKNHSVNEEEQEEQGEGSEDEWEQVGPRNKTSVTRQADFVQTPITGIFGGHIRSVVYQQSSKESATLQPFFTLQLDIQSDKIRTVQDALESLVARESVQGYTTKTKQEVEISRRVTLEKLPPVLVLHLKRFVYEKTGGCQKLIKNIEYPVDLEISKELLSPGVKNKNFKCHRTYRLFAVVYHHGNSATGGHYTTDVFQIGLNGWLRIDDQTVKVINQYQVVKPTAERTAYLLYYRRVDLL
Chain of UCHL1 (P09936 whole entry, looked up): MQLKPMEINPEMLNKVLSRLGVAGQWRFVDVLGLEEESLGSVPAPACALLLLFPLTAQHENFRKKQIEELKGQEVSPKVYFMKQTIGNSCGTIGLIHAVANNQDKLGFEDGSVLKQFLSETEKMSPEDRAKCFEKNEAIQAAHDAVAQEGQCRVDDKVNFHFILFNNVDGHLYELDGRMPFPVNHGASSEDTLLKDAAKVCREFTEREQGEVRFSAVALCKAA
Chain of USP16 (Q9Y5T5 whole entry, looked up): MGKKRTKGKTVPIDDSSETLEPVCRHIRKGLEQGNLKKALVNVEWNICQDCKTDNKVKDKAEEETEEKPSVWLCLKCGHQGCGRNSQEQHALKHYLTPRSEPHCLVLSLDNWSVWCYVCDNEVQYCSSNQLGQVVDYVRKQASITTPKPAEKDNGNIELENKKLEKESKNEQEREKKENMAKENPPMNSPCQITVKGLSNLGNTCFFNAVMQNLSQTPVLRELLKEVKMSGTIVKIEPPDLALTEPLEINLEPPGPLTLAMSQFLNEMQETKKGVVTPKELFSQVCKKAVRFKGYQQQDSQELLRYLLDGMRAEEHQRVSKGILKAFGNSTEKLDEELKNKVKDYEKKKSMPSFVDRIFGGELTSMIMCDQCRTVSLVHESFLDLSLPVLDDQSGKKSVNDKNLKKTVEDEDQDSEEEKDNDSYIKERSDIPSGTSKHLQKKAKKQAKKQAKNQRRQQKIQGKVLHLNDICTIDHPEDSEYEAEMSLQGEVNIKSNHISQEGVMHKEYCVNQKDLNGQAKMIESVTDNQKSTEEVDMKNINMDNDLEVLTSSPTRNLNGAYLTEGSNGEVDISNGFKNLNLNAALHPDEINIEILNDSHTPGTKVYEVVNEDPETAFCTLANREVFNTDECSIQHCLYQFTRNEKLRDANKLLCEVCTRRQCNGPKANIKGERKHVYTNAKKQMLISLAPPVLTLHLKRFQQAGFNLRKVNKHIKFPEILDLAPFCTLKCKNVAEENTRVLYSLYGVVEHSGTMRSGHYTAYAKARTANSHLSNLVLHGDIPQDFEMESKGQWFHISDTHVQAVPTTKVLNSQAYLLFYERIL

O=C(CCl)NCCc1ccc2c(c1)OCCO2
inactive: OTUD6B -0.218 | OTUD7B -0.434 | PRPF8 0.0207 | PSMD7 -0.153 | UCHL3 -0.0656 | UCHL5 -0.156 | USP10 -0.3 | USP15 -0.184 | USP16 0.248
active: UCHL1 -1.2
